Assay results published in article PMC4552634, “A New Set of Chemical Starting Points with Plasmodium falciparum Transmission-Blocking Potential for Antimalarial Drug Discovery” (PLoS ONE, 2015).
In all, about 13,000 compounds went through this assay and about 3,200 (25%) showed an effect of 50% or more. Some of the results follow.

test system: P. falciparum stage V gametocytes; design: BacTiter-Glo ATP luminescence viability of purified stage V gametocytes in 384-well plates, per cent inhibition versus DMSO; details: 48 h, 5 µM; inhibitor

SMILES | % Inhibition [%]
N=C(N)c1ccc(NN=Cc2ccc(Oc3ccc(C(=N)N)cc3)cc2)cc1 [TCMDC-137493] | 43.38
CCCNc1nc(NCc2c(C)cccc2C)nc(NC(C)(C)C)n1 [TCMDC-133383] | 61.71
O=C(Nc1ccc(OCc2ccccc2)cc1)c1nc2ccccc2nc1Cl [TCMDC-124732] | 4.904
COc1ccc(-c2cnc3[nH]cc(-c4ccc(C(=O)O)cc4)c3c2)cn1 [TCMDC-136213] | 14.9
CN1CCN(c2ccnc3cc4ccccc4cc23)CC1 [TCMDC-124200] | 1.444
CC1(CCCCN2CC=C(c3c[nH]c4ccccc34)CC2)C(=O)Nc2ccccc21 (stereo not drawn) [TCMDC-140717] | -30.41
COc1ccc(NC(=O)c2ccc(C=Cc3ccc(C(F)(F)F)cc3)cc2)cc1N1CCN(C)CC1 [TCMDC-138674] | 15.84
CCOc1ncccc1CN1CCC(N2CCc3cc(NC(=O)c4cc(C)on4)ccc32)C1 (stereo not drawn) [TCMDC-135086] | -27.43
CCCN1CCC(NCc2cn(C)nc2-c2ccc(Oc3ccccc3)cc2)CC1 [TCMDC-124676] | 46.58
Cc1c(Cc2ccccc2)c(=O)oc2c(C)c3c(cc12)CN(CC(C)c1ccccc1)CO3 (stereo not drawn) [TCMDC-125127] | 34.31
COc1ccc(CNc2ncnc3c2[nH]c2ccc(F)cc23)cc1 [TCMDC-124466] | 15.1
C=CCNc1cc(-c2ccccn2)nc(-c2ccccn2)n1 [TCMDC-123787] | 23.88
Cn1nccc1C(=O)NCCNCc1ccc(-c2ccc(-c3nc4cc(C(F)(F)F)ccc4[nH]3)cc2)cc1.O=C(O)C(F)(F)F [TCMDC-133013] | -32.96
CC(=O)c1c[nH]c(C(=O)Nc2ccc(-c3cn4ccccc4n3)cc2)c1 [TCMDC-124599] | 36.18
CC(Cc1ccc(NC(=O)c2ccc(CC(C)NCc3ccc(Cl)c(Cl)c3)cc2)cc1)NCCc1cccc(Cl)c1 (stereo not drawn) [TCMDC-139806] | 8.931
Cc1cc(N[C@@H](Cc2ccccc2)C(=O)NCc2cccc(F)c2)nc(NCc2ccccc2C)n1 [TCMDC-134903] | -28.89
O=C(/C=C/c1ccc(Cl)c(Cl)c1)NCCCCCN1CCC(NC(=O)Nc2ccc(F)cc2F)CC1 [TCMDC-135712] | 11.66
Cc1cc(N[C@@H](Cc2ccccc2)C(=O)NCc2cccc(F)c2)nc(NCCOc2ccccc2)n1 [TCMDC-134756] | 40.03
Cc1ccc(NS(=O)(=O)c2ccc(C(C)N3CCC(N4CCCCC4)CC3)cc2)cc1C (stereo not drawn) [TCMDC-133540] | 11.79
CCCCNc1c(C(=O)OCC)c(C)nc2c1[nH]c1ccccc12 [TCMDC-131541] | -37.58

SMILES | % Inhibition [%]
CCCc1c(C(=O)NC2CCC(CN3CCC(c4c[nH]c5ccccc45)CC3)CC2)cnn1-c1ccccc1 (stereo not drawn) [TCMDC-139954] | 89.66
COc1ccc(-c2cnc3ccc(NCc4ccc(S(N)(=O)=O)cc4)nn23)cn1 [TCMDC-136688] | 73.26
CCCn1c(Sc2ccc(C#N)c([N+](=O)[O-])c2)nnc1-c1cc(OC)cc(OC)c1 [TCMDC-135577] | 43.88
O=C(C=Cc1ccc(-c2nc3ccccc3[nH]2)cc1)NC1CCN(Cc2ccccc2)CC1 [TCMDC-140400] | -89.03
CN(CCN)Cc1cccc(-c2ccc(-c3nc4cc(C(F)(F)F)ccc4[nH]3)s2)c1.O=C(O)C(F)(F)F [TCMDC-132820] | 44.42
N#Cc1cccc(C(=O)Nc2ccc(-c3nc4ccccc4[nH]3)cc2)c1 [TCMDC-124812] | 70.91
COc1ccc(C=NNc2nc(-c3ccccc3)cc(=O)[nH]2)cc1OC [TCMDC-124217] | 8.014
O=C(Cn1c(CCc2cccc(F)c2F)nc(=O)c2ccccc21)N(Cc1ccc(-c2ccc(C(F)(F)F)cc2)cc1)C1CCN(C2CCOCC2)CC1 [TCMDC-136502] | 73.92
CC(C)CNCc1ccc(-c2cccc(CN(C(=O)Nc3ccccc3)C3CCN(Cc4ccccc4)CC3)c2)cc1 [TCMDC-140585] | 74.29
Cc1nc2ccc3ccc(CNc4ccc5c(c4)CN([C@@H](CCC(=O)O)C(=O)O)C5=O)cc3c2c(=O)[nH]1 [TCMDC-131928] | 20.65
COc1cccc(Cn2ccc3c4c(N)nc(N)nc4ccc32)c1 [TCMDC-137811] | 100
CN(c1ccccc1)S(=O)(=O)c1cccc(NC(=O)c2ccc(-n3ccnc3)c([N+](=O)[O-])c2)c1 [TCMDC-125320] | 19.17
FC(F)(F)COc1ccc2ccccc2c1CNCCCCCCNCc1c(OCC(F)(F)F)ccc2ccccc12 [TCMDC-137816] | 113.4
Cc1cccc2nc(-c3ccc(-c4ccc(NC(=O)NC5CC5c5ccccc5)cc4)cc3)[nH]c12 (stereo not drawn) [TCMDC-133255] | -29.85
Cc1cc(N2Cc3ccccc3C2)nc(Nc2ccc(S(=O)(=O)N3CCOCC3)cc2)n1 [TCMDC-134229] | -25.67
COc1ccc2ncc(C#N)c(CCN3C4CCC3CC(NCc3ccc5c(n3)NC(=O)CS5)C4)c2c1 (stereo not drawn) [TCMDC-135180] | 37.34
CC(=O)Nc1ncc(C(=O)Nc2cccc(-c3cccc(-c4nc5c(C)cccc5[nH]4)c3)c2)s1 [TCMDC-136920] | 35.18
O=C(C=Cc1ccc(Cl)c(Cl)c1)NCCCCCN1CCC(CCCNC(=O)/C=C/c2ccccc2)CC1 [TCMDC-139571] | -9.203
Cc1[nH]c(C)c(-c2ccc(Sc3ccc(Cl)cc3)cc2)c(=O)c1Br [TCMDC-137404] | 66.05
